Experimental data published in ChEMBL document CHEMBL4513216, “Probing the Open Global Health Chemical Diversity Library for Multistage-Active Starting Points for Next-Generation Antimalarials” (ACS Infect Dis, 2020).
The whole screen tested about 69,000 compounds, of which about 8,600 (12%) showed an effect of 50% or more. Shown is part of a subset that was picked to be rich in strong results.

These molecules were tested on Plasmodium berghei (assay: Screen against P. berghei liver stage (PbLuc), transformed with Luciferase, at 10uM). Settings: tested at 10 uM.
Assay type: functional, HepG2

Compound | INHIBITION [%]
Cc1csc(CN2C[C@@H]3CN(C)CCO[C@@H]3C2)n1 | 57.5
COCC1CC2(CCN(Cc3nccs3)CC2)CN1Cc1ccccn1 (stereo not given) | 71.1
Cc1oncc1C(=O)N1C[C@H](OCc2ccccn2)[C@H]2OCCC[C@H]21 | 15.4
COc1cc(C(=O)NCc2ccc3c(c2)CCCN3C)cc(OC)c1Br | 34.7
CC(C)SCCn1ccc2[nH]c(=O)c(C#N)cc2c1=O | 23.5
COc1cc(CNCc2ccc(-n3nc(C)cc3C)nc2)cc(OC)c1 | -10.193
CCOc1ccc(Cl)c(C(=O)NCCS(N)(=O)=O)n1 | 35.3
CCc1nn2c(=N)c(C#N)n[nH]c2c1-c1ccc(OC)cc1 | 22.9
Cc1cc(=O)[nH]c(-n2nc(C)c(CCC(=O)NCC(C)C)c2C)n1 | 11.3
N#Cc1cccc(CN2CCCC2c2ccc[nH]2)c1 (stereo not given) | 50.7
CCSc1cc(C(=O)NCc2ccc(C(=O)NC)cc2)ccn1 | 76.5
O=C(c1ccccc1)N1CCO[C@@H]2CN(c3ncccn3)C[C@@H]2C1 | 48.2
O=C(Cc1ccccc1)N1CCC2(CC1)CN(c1ncccn1)CCO2 | 50.9
Cc1nn(C)c2cn(CC(=O)N3CCc4ccccc4C3)nc12 | 8.49
O=S(=O)(Cc1ccc(F)cc1)NCc1nnc2n1CCC2 | 68.9
OCc1cc2ccccc2nc1N1CCCC1 | 16.8
Cc1ccccc1CN(C)C(=O)c1cc(C2CCCN2C)ccn1 (stereo not given) | 34
Cc1noc(C)c1CN1CCN(Cc2cccnc2)c2ncccc2C1 | 22.9
O=C(c1cccnc1)N1CCOCC2(CCN(c3ncccn3)C2)C1 (stereo not given) | -62.6
CC(O)CN1CCN(C(=O)c2ccc(CN(C)C)cc2)CC1 (stereo not given) | 10
NCC1[C@H]2CN(Cc3ccccc3F)C[C@@H]12 (stereo not given in full) | 45.7
CN(C)C(=O)CN1CCC2(CC1)COc1ccccc1S(=O)(=O)N(C)C2 | 17.4
O=C(CCn1c(C(F)F)cc2cccnc21)NC1CCCCC1 | 14.7

Compound | INHIBITION [%]
COCc1nc(Cn2c(C)cc(C(F)(F)F)cc2=O)no1 | 32.1
Cc1cc(C)n(CC2CCCN2C(=O)c2cccc3c2OCO3)n1 (stereo not given) | 25.15
OCc1ccc(N2CCN(c3ncccn3)CC2)c(F)c1 | 31.3
CN(C)CCCn1ccnc1C1CCCN(c2ncc(Cl)cc2F)C1 (stereo not given) | 17.5
CN(Cc1noc(C2CC2)n1)C1CCN(Cc2ccncc2)C1 (stereo not given) | 45.8
Cc1ccsc1C(=O)NCc1ccnc(OCC(F)(F)F)c1 | 39.5
COC1CN(C(=O)OCC(C)C)CCC(=O)N(C)c2ccccc21 (stereo not given) | 52.5
Cn1cc(-c2nnn3c2COC(CNC(=O)c2cccs2)C3)cn1 (stereo not given) | 8.64
CC(NC(=O)N1CCCN(CC(F)F)CC1)c1ccco1 (stereo not given) | 62.3
O=C(Nc1ccc(N2CCCCC2)nc1)N1CCc2sccc2C1 | -10.8
CCC[C@@H]1CN(Cc2cc(C#N)n(C)c2C)C[C@H]1NS(C)(=O)=O | 64.4
Cc1cccc(-n2ncc3c2CCCC3NCc2cnn(C)c2C)c1C (stereo not given) | 33.4
CNC(=O)CCc1cc(C)nc(C2CCN(c3cnccn3)CC2)c1 | 34.65
COc1ccc2c(c1)OCC(Cc1cnccc1N)C2 (stereo not given) | 29
Cn1cc(CN2CCc3c(CNC(=O)C4CC4)cncc3C2)cn1 | -17.2
Cc1noc(C)c1CN1CCO[C@H]2[C@H](Oc3ncccc3F)CC[C@@H]21 | 34.4
Cc1nc(C)c(C(=O)N2CCc3nc4c(C)csc4c(=O)n3CC2)s1 | 39.7
CN1CCOC(C(=O)Nc2nc(-c3ccc(Cl)cc3)n[nH]2)C1 (stereo not given) | -29.5
Cc1cc(NCCC(=O)NC(C)C)nc(-c2ccncc2)n1 | -2.43
c1ccc2nc(N3CCOC(Cn4cccn4)C3)cnc2c1 (stereo not given) | -34
COc1cc(C)nc(N2CCN(C(=O)c3cccc(C#N)c3)CC2)n1 | 8.64
COc1cc(NC(=O)N(C)CCC2CC2)ncn1 | 4.82
CN(C)CCn1c2c(ccc1=O)CC(NC(=O)c1ccsc1)CC2 (stereo not given) | 37.5

Compound | INHIBITION [%]
Cc1ccsc1C(=O)N1CCc2ncc(CN3CCCC3)n2CC1 | 8.6
N#Cc1ccccc1N1CCN(CCC(=O)N2CCOCC2)CC1 | -29.4
O=c1cccnn1CC1CN(Cc2ccsc2)Cc2nccn2C1 (stereo not given) | 40.4
Cc1nc(CO[C@@H]2CN(Cc3ccsc3)[C@@H]3COC[C@@H]32)cs1 | 14.1
CCO[C@@H]1CCN(C(=O)c2ccc[nH]2)[C@@H]1Cc1cnn(C)c1 | 29
CCNc1ncc(C(=O)NCc2ccc3nsnc3c2)cn1 | 31.9
CC(C)c1nc(-c2ccnc(N3CCNCC3)n2)no1 | 18.2
O=C(O)CCn1ccc(=O)c2ccccc21 | 35.1
CS(=O)(=O)N1CCC2(CC1)CC(CC(=O)NC1CC1)c1ccccc12 (stereo not given) | 37
NCC1Cc2cc(-c3cncc(C(=O)N4CCCCC4)n3)cc(F)c2O1 (stereo not given) | 18.3
COc1cccc(CC(=O)N2CCC(Cc3nnc(SC)n3C)CC2)c1 | 31.3
Cc1ccnc(NC(=O)c2[nH]nc(C(C)C)c2Br)c1 | 65
CCC[C@H]1CN(CCS(C)(=O)=O)C[C@@H]1NC(=O)c1ccn(C)n1 | 61.2
COCC(=O)NCc1cc(=O)n2c(n1)CN(C)CCC2 | 59.3
CCN(CC)c1ccc(C(=O)N2C[C@H]3CC[C@@H](C2)N(CCOC)C3)cc1 | 25.4
Cn1ccc(C(=O)NCc2ccc(Cn3ccnc3)cc2)cc1=O | -7.17
CCCN1CCC(NC(=O)c2csc(C)c2-c2ccc(C)cc2)CC1 | 1.56
Cc1cccc(OCCSCCn2nc3ccccn3c2=O)c1 | 22
CC(=O)N1CCc2ncn(C)c2C1C(=O)N1CCCC1 (stereo not given) | 45.8
O=C(CCc1ccsc1)N1CCC(N2CCNC2=O)CC1 | 19.5
Cc1ccc2c(c1)Oc1ncccc1C(=O)N2 | 48.2
CCC(C)(CC(=O)O)NC(=O)Cc1ccccc1Br (stereo not given) | -49.7
CC1COCCN1c1ncnc2sccc12 (stereo not given) | 49.1

Compound | INHIBITION [%]
Cn1cc(CN2CC[C@]3(C[C@H](OCc4ccccn4)CO3)C2)cn1 | 69.6
CCn1cc(CN(C)S(=O)(=O)c2ccc(C(C)C)cc2)cn1 | 26.7
CCOCCCOC(=O)c1ccc2c(c1)[nH]c(=O)n2C | -5.47
COCCn1cnc2ccc(NC(=O)c3ccc(OC)cc3)cc2c1=O | -13.6
NCC(CO)Cc1cccc(OC(F)(F)F)c1 (stereo not given) | -14.5
Cc1nn(C)c(Cl)c1C1CCCN1Cc1ccc(C(N)=O)cc1 (stereo not given) | -1.14
CNC(=O)[C@H]1C[C@H]2CN(Cc3ccccc3)C[C@@H]1O2 | 1.7
Cc1ccc(-c2n[nH]cc2CNCCn2cccn2)o1 | 77.6
O=C1NCCN1CCNc1cc(-c2ccccc2)nc2ccnn12 | -39.2
O=C(c1cccnc1)N1CCN2C[C@H](Oc3cncnc3)C[C@H]2C1 | 55.5
CC(=O)NCC(=O)N1Cc2nccn2CC(CN(C)C(C)C)C1 (stereo not given) | 5.44
O=C(C1CCC1)N1CCC(C2CCN(Cc3ccc(Cl)cc3)C2)CC1 (stereo not given) | 55.6
O=C(NCC1CCCO1)c1nc2c(s1)CCCN2CC1CC1 (stereo not given) | -14.2
COC(=O)c1ccc(Cn2cnc(C#N)n2)cc1 | 6.23
CC(C)(O)CCc1cccc(C(=O)NCc2cnn3cccnc23)c1 | 54.5
O[C@H]1CCCC[C@@H]1N1CCN(CCCc2ccc3c(c2)OCO3)CC1 | 53.8
CCC1C=CCN1C(=O)c1cc(COc2ccccc2OC)[nH]n1 (stereo not given) | -2.39
Cc1ccn2cc(C(=O)N3CCCC(Cn4cc(CO)nn4)C3)nc2c1 (stereo not given) | 36.7
CC1(C(=O)NC2CCCC2)CCCN(c2ncccn2)C1 (stereo not given) | 0.301
CNC(=O)Cc1ccccc1NC(=O)C1CCCC1 | 42.6
CC(C)CCN1C2(CCN(Cc3nccs3)C2)c2ccccc2S1(=O)=O (stereo not given) | 78.8
CN(C)C(=O)CN1CCC2(CC1)C[C@@H](O)[C@H](c1ccccc1)NC2=O | 22
COc1ncc(CN2CCC3(CCCN(CC4CCC4)C3)C2)cn1 (stereo not given) | 17.8

Compound | INHIBITION [%]
COCc1cnc2n1CCN(C(=O)c1oc3ccccc3c1C)C2C (stereo not given) | 52.1
O=C(CN1CCCC1c1nc2cc(F)ccc2[nH]1)NCc1ccccn1 (stereo not given) | 50.1
Cc1ccccc1N1CCN(c2ccncn2)C(C)C1 (stereo not given) | 63.2
CCOCC1CN(C2CCCC2)Cc2cnn(CC3CCOCC3)c21 (stereo not given) | 58.8
Cc1ccc(-c2cnnc(N3CCCC3c3nccs3)n2)o1 (stereo not given) | 12.6
CC(OCc1ccccc1)C(=O)NCc1ccc(N(C)C)cc1 (stereo not given) | 33.3
Cc1ccc(CC(=O)N2CCOC(c3ncc(CN(C)C)[nH]3)C2)s1 (stereo not given) | 7.19
CCC(Cn1ccnc1)n1cnc2c(C)csc2c1=O (stereo not given) | 14.9
CCc1cnc(CN(C)C(=O)Nc2cnn(CC3CCCO3)c2)s1 (stereo not given) | 51.4
CC(C)N1CCC(c2n[nH]cc2S(C)(=O)=O)CC1 | -8.58
Cc1cccc(C(=O)Oc2cc(=O)n3cccc(C)c3n2)c1 | -51.1
COC(=O)c1cc(C(=O)N2CCN(C)CC2)n(-c2ccccc2)n1 | 30.2
COC(=O)CSCc1nc(-c2ccc(Cl)cc2)no1 | 48.8
CC(=O)N1N=C(Cc2ccccc2)OC1C(=O)NCC(=O)OC(C)(C)C (stereo not given) | 12.5
Cc1cncnc1C1CCN(C(=O)C2(C)CCCCN2C)CC1 (stereo not given) | 1.45
CCNc1ncc(CN2CCOC(Cc3cccc(OC)c3)C2)cn1 (stereo not given) | 15.2
CCN1CC2(CCC1=O)CCN(c1ccc(C(C)=O)cn1)CC2 | 5.46
c1cnc(N2CCC(c3n[nH]c4ncccc34)C2)nc1 (stereo not given) | 15.9
Cc1ccc(S(=O)(=O)NCCOc2ccc3nnc(C)n3n2)s1 | 57.4
CN(c1cccnn1)[C@@H]1CC[C@@H]2CN(Cc3cccc(C(=O)O)c3)C[C@@H]21 | 30.6
COCCOc1ccc(NC(=O)C2CC(=O)N(C(C)C)C2)cn1 (stereo not given) | -21.8
CN(Cc1ccncc1)C1COC2(CCN(Cc3ccco3)CC2)C1 (stereo not given) | 59
COc1ccc(CN2CCC[C@@H]3CN(C(=O)c4ccco4)C[C@@H]32)cc1 | 29
